In the supplement of paper PMC10849652:
About 8,800 targets were measured; listed, in parts, are those with a hit and a random draw of the rest. About 0.5% of all pairs of compound and target were hits. Unmarked numbers belong to inactive results.

Assays:
Assay in all cases: log2 fold change, soluble protein after heating vs DMSO (PISA); higher = thermal stabilisation; K562 lysate, 10 uM; active = over 0.2 and 3.5 SD of the protein, either way, in both replicates (recomputed)
[1] = compound: Cc1cn(-c2cc(NC(=O)c3ccc(C)c(Nc4nccc(-c5cccnc5)n4)c3)cc(C(F)(F)F)c2)cn1 [nilotinib]
Procedure, shortened: (§1)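 K562 pellets were dounce-homogenised in PBS pH 7.4 containing 1 mM MgCl2, and the crude extract, at 1 mg/mL protein, was exposed to 10 μM compound for 30 min. Aliquots were heated for 3 min across 48°C-58°C, pooled, brought to 0.5% NP-40 at 4°C and spun at 21,000xg for 90 min, with the supernatant taken as soluble protein. TMTpro 16plex LC-MS/MS with equalised channel sums quantified that protein. Values are log-two fold changes in thermal stability relative to solvent controls, taken from duplicates.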

[2] = compound: Cc1nc(Nc2n[nH]c3c2CN(C(=O)N[C@H](CN(C)C)c2ccccc2)C3(C)C)c2sccc2n1
Procedure, shortened: as §1

[3] = compound: Cc1nc(Nc2ncc(C(=O)Nc3c(C)cccc3Cl)s2)cc(N2CCN(CCO)CC2)n1 [dasatinib]
Procedure, shortened: as §1

[4] = compound: Cc1ncc(-c2ccnc(Nc3ccc(S(C)(=O)=O)cc3)n2)n1C(C)C
Procedure, shortened: as §1

[5] = compound: Cn1cc(-c2ccc3c(c2)CCN3C(=O)Cc2cccc(C(F)(F)F)c2)c2c(N)ncnc21
Procedure, shortened: as §1

[6] = compound: Cn1cc(CNCC2CCN(c3ncc(C(=O)NO)cn3)CC2)c2ccccc21 [quisinostat]
Procedure, shortened: as §1

[7] = compound: Cn1cncc1[C@@](N)(c1ccc(Cl)cc1)c1ccc2c(c1)c(-c1cccc(Cl)c1)cc(=O)n2C [tipifarnib]
Procedure, shortened: as §1

[8] = compound: NC(=O)Nc1cc(-c2cccc(F)c2)sc1C(=O)N[C@H]1CCCNC1
Procedure, shortened: as §1

[9] = compound: NC(=O)c1cnc(N[C@@H]2CCCC[C@@H]2N)nc1Nc1cccc(-n2nccn2)c1
Procedure, shortened: as §1

[10] = compound: NC1(c2ccc(-c3nc4ccn5c(=O)[nH]nc5c4cc3-c3ccccc3)cc2)CCC1
Procedure, shortened: as §1

[11] = compound: NCC(=O)Nc1ccc(-n2nc(C(F)(F)F)cc2-c2ccc3c(ccc4ccccc43)c2)cc1
Procedure, shortened: as §1

[12] = compound: O=C(CCCCCCC(=O)Nc1ccccc1)NO [vorinostat]
Procedure, shortened: as §1

[13] = compound: O=C(O)c1ccc2c(c1)nc(Nc1cccc(Cl)c1)c1ccncc12 [silmitasertib]
Procedure, shortened: as §1

[14] = compound: O=C1NC(=O)C(c2cnc3ccccn23)=C1c1cn2c3c(cc(F)cc13)CN(C(=O)N1CCCCC1)CC2
Procedure, shortened: as §1

[15] = compound: c1cn2cc(-c3ccc4cn[nH]c4c3)nc(Nc3ccc(N4CCOCC4)cc3)c2n1 [entospletinib]
Procedure, shortened: as §1

Chain of UniProt Q9NXJ5 (Q9NXJ5 whole entry, looked up): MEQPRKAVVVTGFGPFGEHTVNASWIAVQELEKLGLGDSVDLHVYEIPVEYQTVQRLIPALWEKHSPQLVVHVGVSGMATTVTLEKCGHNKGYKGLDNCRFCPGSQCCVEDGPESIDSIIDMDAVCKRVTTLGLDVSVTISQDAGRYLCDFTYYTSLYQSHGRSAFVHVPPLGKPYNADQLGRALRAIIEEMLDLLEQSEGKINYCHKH
Chain of UniProt Q8TCG2 (Q8TCG2 whole entry, looked up): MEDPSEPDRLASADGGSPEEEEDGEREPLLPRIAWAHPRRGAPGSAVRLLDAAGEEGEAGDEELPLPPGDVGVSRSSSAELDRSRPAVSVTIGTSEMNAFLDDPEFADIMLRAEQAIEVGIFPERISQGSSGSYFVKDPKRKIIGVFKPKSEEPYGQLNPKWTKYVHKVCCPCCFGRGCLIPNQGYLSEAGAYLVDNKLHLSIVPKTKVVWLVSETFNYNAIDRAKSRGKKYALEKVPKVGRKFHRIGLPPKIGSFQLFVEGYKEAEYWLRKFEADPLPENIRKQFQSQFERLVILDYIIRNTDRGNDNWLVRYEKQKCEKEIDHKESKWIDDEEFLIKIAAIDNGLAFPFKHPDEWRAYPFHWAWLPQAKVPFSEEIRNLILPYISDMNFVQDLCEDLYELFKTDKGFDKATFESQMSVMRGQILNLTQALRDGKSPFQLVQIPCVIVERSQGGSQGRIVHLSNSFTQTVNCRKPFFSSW
Chain of UniProt P41219 (P41219 whole entry, looked up): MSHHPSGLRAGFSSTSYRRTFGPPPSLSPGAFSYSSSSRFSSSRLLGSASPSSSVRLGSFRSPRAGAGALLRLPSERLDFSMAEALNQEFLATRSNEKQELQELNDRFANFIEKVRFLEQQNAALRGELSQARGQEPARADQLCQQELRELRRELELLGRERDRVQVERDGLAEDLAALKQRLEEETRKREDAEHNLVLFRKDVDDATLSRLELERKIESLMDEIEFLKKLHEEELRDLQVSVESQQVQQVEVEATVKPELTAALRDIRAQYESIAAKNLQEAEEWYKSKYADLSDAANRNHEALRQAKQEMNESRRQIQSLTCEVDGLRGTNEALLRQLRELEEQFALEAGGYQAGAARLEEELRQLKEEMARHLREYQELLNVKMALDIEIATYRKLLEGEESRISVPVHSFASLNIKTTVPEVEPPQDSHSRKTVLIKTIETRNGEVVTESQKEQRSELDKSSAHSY
Chain of UniProt Q05655 (Q05655 whole entry, looked up): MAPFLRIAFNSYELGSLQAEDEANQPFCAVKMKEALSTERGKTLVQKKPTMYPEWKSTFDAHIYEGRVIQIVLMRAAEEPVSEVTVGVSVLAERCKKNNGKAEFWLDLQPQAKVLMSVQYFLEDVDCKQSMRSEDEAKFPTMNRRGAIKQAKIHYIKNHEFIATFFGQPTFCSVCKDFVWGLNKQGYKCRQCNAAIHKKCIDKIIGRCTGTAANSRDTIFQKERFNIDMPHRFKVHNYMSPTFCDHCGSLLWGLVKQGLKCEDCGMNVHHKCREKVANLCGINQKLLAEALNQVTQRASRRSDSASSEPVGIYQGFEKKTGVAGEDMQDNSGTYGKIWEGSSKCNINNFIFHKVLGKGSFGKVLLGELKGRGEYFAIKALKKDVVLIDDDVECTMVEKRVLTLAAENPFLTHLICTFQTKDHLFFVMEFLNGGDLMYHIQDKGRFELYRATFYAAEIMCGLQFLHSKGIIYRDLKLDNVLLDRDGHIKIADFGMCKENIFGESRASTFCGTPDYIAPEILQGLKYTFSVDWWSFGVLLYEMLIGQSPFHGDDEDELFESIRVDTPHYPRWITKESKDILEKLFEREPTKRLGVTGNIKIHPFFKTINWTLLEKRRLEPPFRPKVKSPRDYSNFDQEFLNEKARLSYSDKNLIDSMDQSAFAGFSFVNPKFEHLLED
Chain of UniProt Q96PU8 (Q96PU8 whole entry, looked up): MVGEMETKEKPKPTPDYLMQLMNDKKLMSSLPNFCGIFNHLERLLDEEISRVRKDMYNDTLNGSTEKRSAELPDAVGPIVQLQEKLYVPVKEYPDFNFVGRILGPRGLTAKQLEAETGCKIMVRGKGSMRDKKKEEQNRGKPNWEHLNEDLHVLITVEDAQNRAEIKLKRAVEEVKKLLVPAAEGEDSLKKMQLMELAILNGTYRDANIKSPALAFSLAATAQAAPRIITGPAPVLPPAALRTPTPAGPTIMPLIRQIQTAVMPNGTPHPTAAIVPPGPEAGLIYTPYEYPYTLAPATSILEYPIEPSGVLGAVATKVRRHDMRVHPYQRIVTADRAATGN
Chain of UniProt P29350 (P29350 whole entry, looked up): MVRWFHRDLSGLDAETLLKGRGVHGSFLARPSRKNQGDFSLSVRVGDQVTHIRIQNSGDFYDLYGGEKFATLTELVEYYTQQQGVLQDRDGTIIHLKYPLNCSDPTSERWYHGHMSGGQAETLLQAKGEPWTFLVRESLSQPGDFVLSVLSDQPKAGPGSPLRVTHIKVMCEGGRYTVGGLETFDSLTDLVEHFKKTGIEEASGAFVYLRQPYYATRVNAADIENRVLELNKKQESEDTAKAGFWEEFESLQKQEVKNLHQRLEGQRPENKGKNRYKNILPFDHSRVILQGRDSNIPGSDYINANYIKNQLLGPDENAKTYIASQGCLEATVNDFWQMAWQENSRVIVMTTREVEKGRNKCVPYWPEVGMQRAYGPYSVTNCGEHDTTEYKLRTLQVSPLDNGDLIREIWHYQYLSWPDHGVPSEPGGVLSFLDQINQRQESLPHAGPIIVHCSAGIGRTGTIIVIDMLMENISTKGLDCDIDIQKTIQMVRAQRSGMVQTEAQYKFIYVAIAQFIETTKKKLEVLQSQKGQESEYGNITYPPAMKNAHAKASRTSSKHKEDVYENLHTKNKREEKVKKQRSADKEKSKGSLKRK
Chain of UniProt Q14289 (Q14289 whole entry, looked up): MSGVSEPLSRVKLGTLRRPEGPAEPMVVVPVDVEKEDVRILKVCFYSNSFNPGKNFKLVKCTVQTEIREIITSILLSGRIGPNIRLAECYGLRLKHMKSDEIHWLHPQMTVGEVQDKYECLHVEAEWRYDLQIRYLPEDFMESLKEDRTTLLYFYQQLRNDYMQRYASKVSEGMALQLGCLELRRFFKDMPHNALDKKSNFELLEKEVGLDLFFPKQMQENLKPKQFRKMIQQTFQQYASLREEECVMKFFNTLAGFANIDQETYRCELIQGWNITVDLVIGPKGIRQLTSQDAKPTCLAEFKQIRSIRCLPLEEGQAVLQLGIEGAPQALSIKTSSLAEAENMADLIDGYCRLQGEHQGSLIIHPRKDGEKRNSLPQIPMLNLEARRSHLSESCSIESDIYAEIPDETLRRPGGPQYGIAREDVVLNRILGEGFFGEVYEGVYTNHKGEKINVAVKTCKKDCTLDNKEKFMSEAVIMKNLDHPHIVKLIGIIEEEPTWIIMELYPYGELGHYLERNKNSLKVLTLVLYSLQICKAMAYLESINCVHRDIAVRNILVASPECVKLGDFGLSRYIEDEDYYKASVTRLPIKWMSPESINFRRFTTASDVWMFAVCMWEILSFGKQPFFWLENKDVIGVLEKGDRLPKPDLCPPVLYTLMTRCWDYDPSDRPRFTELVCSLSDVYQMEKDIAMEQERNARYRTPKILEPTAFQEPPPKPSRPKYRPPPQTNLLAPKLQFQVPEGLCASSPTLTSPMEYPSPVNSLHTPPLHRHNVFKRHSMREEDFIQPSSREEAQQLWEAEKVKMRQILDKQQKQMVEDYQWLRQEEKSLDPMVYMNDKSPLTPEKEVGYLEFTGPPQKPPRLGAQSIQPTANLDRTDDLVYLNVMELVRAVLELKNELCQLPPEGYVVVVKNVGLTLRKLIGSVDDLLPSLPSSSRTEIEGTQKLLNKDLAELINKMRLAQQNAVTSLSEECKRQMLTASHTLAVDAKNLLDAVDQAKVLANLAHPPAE
Chain of UniProt P27986 (P27986 whole entry, looked up): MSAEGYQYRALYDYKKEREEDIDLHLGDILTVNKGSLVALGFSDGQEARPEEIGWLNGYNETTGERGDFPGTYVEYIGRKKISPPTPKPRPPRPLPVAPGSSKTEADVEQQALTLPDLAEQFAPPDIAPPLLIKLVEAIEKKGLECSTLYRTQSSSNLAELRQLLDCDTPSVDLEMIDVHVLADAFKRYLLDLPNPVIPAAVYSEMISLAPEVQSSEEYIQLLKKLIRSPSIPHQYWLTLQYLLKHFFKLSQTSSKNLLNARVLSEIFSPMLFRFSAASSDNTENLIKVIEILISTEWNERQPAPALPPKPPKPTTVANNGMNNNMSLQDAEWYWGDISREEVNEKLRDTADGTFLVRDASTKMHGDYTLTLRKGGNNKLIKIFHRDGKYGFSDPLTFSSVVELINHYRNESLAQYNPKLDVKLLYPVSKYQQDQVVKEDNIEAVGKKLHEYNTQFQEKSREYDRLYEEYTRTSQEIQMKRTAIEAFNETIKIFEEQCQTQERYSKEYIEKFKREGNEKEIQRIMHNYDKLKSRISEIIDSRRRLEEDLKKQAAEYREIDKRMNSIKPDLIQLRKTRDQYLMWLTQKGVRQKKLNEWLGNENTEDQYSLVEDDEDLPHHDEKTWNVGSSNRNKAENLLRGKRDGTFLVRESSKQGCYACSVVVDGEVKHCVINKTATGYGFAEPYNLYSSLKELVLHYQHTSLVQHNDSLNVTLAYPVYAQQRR
Chain of UniProt Q12972 (Q12972 whole entry, looked up): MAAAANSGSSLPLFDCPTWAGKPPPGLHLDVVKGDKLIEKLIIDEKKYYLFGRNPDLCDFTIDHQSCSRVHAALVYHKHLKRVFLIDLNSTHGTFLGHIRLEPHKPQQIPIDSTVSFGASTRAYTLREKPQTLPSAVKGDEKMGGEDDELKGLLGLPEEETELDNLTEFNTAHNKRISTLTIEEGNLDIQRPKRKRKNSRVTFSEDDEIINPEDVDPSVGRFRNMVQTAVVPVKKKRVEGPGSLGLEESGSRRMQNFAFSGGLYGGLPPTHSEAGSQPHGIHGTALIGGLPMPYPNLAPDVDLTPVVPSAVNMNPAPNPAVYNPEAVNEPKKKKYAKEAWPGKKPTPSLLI

Row | Target | log2 fold change [1] | log2 fold change [2] | log2 fold change [3] | log2 fold change [4] | log2 fold change [5] | log2 fold change [6] | log2 fold change [7] | log2 fold change [8] | log2 fold change [9] | log2 fold change [10] | log2 fold change [11] | log2 fold change [12] | log2 fold change [13] | log2 fold change [14] | log2 fold change [15]
1 | PGPEP1 (UniProt Q9NXJ5) | 0.018 | 0.019 | -0.067 | 0.07 | 0.011 | 0.041 | -0.006 | -0.033 | -0.03 | 0.033 | 0 | -0.526 (active) | 0.009 | 0.012 | -0.049
2 | PCIF1 (UniProt Q9H4Z3) | 0.018 | -0.089 | 0.118 | 0.011 | -0.439 (active) | 0.019 | 0.015 | -0.016 | -0.006 | 0.022 | -0.018 | -0.011 | 0.112 | 0.036 | 0.085
3 | PRKCD (UniProt Q05655) | 0.002 | 0.193 | -0.053 | 0.056 | 0 | 0.002 | -0.013 | -0.013 | 0.218 | 0.021 | 0.008 | -0.075 | -0.006 | -0.005 | 0.019
4 | PI4K2B (UniProt Q8TCG2) | -0.037 | 0.021 | -0.021 | 0.069 | 0.092 | 0.063 | -0.036 | 0.076 | 0.689 (active) | 0.009 | -0.038 | -0.054 | 0.041 | 0.011 | 0.014
5 | PCBP2 (UniProt H3BRU6) | 0.066 | 0.04 | 0.079 | 0.027 | -0.082 | -0.119 | -0.095 | 0.042 | -0.023 | 0.084 | 0.139 | -0.662 (active) | -0.102 | -0.053 | 0.061
6 | PPP1R8 (UniProt Q12972) | 0.004 | -0.011 | 0.03 | 0.034 | 0.025 | -0.023 | 0.013 | -0.007 | 0.01 | -0.024 | 0.02 | 0.04 | -0.009 | -0.017 | 0.025
7 | PCBP2 isoform 3 (UniProt Q15366) | 0.019 | -0.012 | -0.019 | 0.015 | 0.039 | 0.044 | 0.005 | 0 | 0.005 | 0.072 | -0.071 | -0.252 (active) | 0.042 | -0.035 | 0.01
8 | PRPH isoform 2 (UniProt P41219) | -0.022 | 0.032 | -0.019 | -0.024 | 0.036 | 0.034 | -0.02 | -0.027 | 0.028 | 0.094 | 0 | 0.112 | 0.001 | -0.098 | -0.052
9 | PDXDC1 (UniProt Q6P996) | 0.058 | 0.064 | -0.098 | -0.024 | 0.022 | -0.035 | -0.074 | 0.019 | 0.042 | 0.012 | -0.041 | -0.233 (active) | 0.038 | 0.018 | -0.019
10 | PTGR2 (UniProt Q8N8N7) | 0.024 | -0.044 | 0.012 | 0.025 | 0.024 | -0.008 | 0.034 | -0.011 | -0.002 | 0.011 | -0.083 | 0.656 (active) | -0.002 | 0.11 | -0.005
11 | QKI (UniProt Q96PU8) | -0.053 | 0.006 | -0.02 | 0.062 | -0.038 | -0.013 | -0.024 | 0.055 | -0.005 | -0.008 | -0.008 | -0.147 | 0.021 | 0.045 | 0.007
12 | PTPN2 (UniProt P17706) | 0 | 0.026 | -0.026 | -0.041 | 0.014 | -0.067 | -0.001 | 0.025 | 0.006 | -0.005 | -0.005 | -0.298 (active) | 0.024 | -0.002 | 0.07
13 | PRKCA (UniProt P17252) | -0.008 | 0.227 | -0.028 | 0.095 | -0.056 | -0.035 | 0 | -0.067 | 0.408 (active) | -0.006 | -0.045 | -0.14 | 0.044 | 0.087 | 0.018
14 | PRMT7 (UniProt Q9NVM4) | 0.039 | -0.01 | 0.032 | -0.029 | -0.032 | -0.041 | -0.011 | 0.023 | 0.028 | 0.025 | -0.017 | -0.174 | -0.011 | 0.04 | -0.018
15 | POGK (UniProt Q9P215) | -0.04 | 0.005 | -0.068 | -0.001 | -0.023 | -0.086 | 0.007 | 0.108 | 0.008 | -0.006 | 0.018 | -0.173 | 0.002 | -0.083 | 0.3
16 | PLXNB2 (UniProt O15031) | -0.052 | 0.019 | -0.036 | 0.013 | 0.003 | 0.016 | -0.017 | 0.042 | -0.024 | -0.006 | 0.003 | 0.033 | 0.001 | 0.019 | -0.03
17 | PLEKHA5 isoform 6 (UniProt Q9HAU0) | -0.052 | 0.032 | 0.006 | -0.005 | 0.021 | -0.011 | 0.009 | 0.011 | -0.008 | -0.003 | -0.029 | -0.305 (active) | -0.003 | -0.016 | 0.022
18 | PTK2B (UniProt Q14289) | 0.011 | 0.109 | 0.041 | 0.026 | 0.059 | -0.122 | -0.067 | 0.377 (active) | 0.072 | -0.04 | 0.016 | -0.339 (active) | 0.021 | -0.088 | -0.002
19 | PHLDB1 (UniProt Q86UU1) | -0.035 | -0.012 | 0.002 | -0.006 | -0.046 | -0.243 | -0.003 | 0.028 | -0.036 | 0.004 | 0.022 | -0.357 (active) | 0.012 | 0.128 | 0.008
20 | PIK3R1 (UniProt P27986) | -0.041 | -0.072 | -0.024 | 0.058 | 0.004 | -0.027 | 0.039 | 0.042 | 0.021 | 0.249 | -0.035 | -0.206 | 0.213 | 0.022 | 0.03
21 | PTPN6 isoform 4 (UniProt P29350) | -0.002 | -0.028 | 0.028 | -0.043 | 0.071 | 0.01 | 0.055 | -0.03 | -0.128 | 0.062 | -0.001 | -0.039 | 0.078 | 0.006 | 0.107
